A word on the AC50: it is the midpoint of the concentration-response curve, whichever way the signal moves.

Results filed as inconclusive are left out. Activity calls are given as the source filed them. Rule for the calls: active = hit-call score of the fitted dose curve at least 0.9, where 1 is the maximum; inconclusive = response in the unintended direction; inactive = score below 0.9.

Read-out in the assay: alkyl and aryl transferase (GSTA2), GSTA2 (gene 2939)
The assay can be described thus: CLD_GSTA2_48hr: CellzDirect (CLD) Gene Expression Assay for alkyl and aryl transferase (GSTA2) at 48 hours (AID 2283708).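 Note: active means mRNA induction above DMSO vehicle baseline.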 As to the method:
CLD_48hr is a cell-based, multiplexed-readout assay that uses hepatocyte, a human liver primary cell, with measurements taken at 48 hours after chemical dosing in a 96-well plate.CLD_GSTA2_48hr is one of 16 assay component(s) measured or calculated from the CLD_48hr assay. It is designed to make measurements of mRNA induction, a form of inducible reporter, as detected with chemiluminescence signals by Quantitative Nuclease Protection Assay (qNPA) technology.Data from the assay component CLD_GSTA2_48hr was analyzed at the endpoint, CLD_GSTA2_48hr, in the positive analysis fitting direction relative to DMSO as the negative control and baseline of activity. Using a type of inducible reporter, gain-of-signal activity can be used to understand changes in the reporter gene as they relate to the gene GSTA2. Furthermore, this assay endpoint can be referred to as a primary readout. To generalize the intended target to other relatable targets, this assay endpoint is annotated to the transferase intended target family, where subfamily is alkyl and aryl transferase.
Human hepatocyte cultures were treated daily for two consecutive days with fresh dosing solutions containing appropriate concentrations of the 320 ToxCast chemicals (chemical identities were blinded to CellzDirect and other ToxCast collaborators), vehicle control (0.2% DMSO), and positive control inducers as summarized in Table 1. […] These replicate data, coupled with internal replicates designed within the blinded ToxCast chemical library, provided additional data to evaluate interindividual differences between hepatocyte preparations and their potential impact on chemical profiles.Cell morphology and integrity were evaluated using phase-contrast microscopy as an indicator of hepatocyte cell health (Tyson & Green, 1987). Cultures for each treatment group (i.e., media, vehicle [0.2% DMSO], positive control inducers [multiple concentrations], and the ToxCast chemicals [multiple concentrations]) were observed and cell morphology was assessed relative to vehicle control cultures at each harvest time point (0, 6, 24, or 48 h). […] Images were evaluated at the conclusion of the study to assess changes in cell integrity and account for the effects of chemical exposure on uncharacteristic changes in concentration-dependent gene expression profiles. The results from these determinations of apparent cytotoxicity were annotated (yes/no) alongside the corresponding qNPA data for reference.At the conclusion of each treatment period, hepatocyte cultures (96-well) were washed with 1 volume of HBSS, lysed by addition of 25 ul ArrayPlate lysis buffer (HTG, Tucson, AZ), and 70 ul/well of Denaturation Oil, denatured by incubation at 95C for 10 min, and frozen at approximately -70C until analysis by nuclease protection assay (qNPA) (Roberts et al., 2007). For qNPA analysis, cell lysates were thawed at 50C for approximately 30 min, qNPA probes were added, and samples were incubated at 95C for 10 min to begin the detection process by denaturing the target RNA, dissociating the duplexes and secondary structure hybridization. At the conclusion of the hybridization period, S1 nuclease reagent was added to each sample to digest all nonprotected nucleotides at 50C for 60-90 min. At the conclusion of the S1 nuclease digestions, all reactions were stopped by transfer of all the samples to fresh plates containing stop solution and incubated at 95C for 15 min to deactivate the enzyme, dissociate the mRNA/ DNA probe heterodimers, and hydrolyze the resulting single stranded mRNA, leaving a stoichiometric amount of single-stranded DNA nuclease protection probe, unmodified in sequence, as the only intact oligonucleotide left in the sample. Neutralization solution was subsequently applied to cooled (room temperature) plates, and samples were transferred to ArrayPlates for overnight incubations at 50Cto allow probes to be captured onto programmed locations on the ArrayPlates. […]
Take `C#CCN1C(=O)COc2cc(F)c(N3C(=O)C4=C(CCCC4)C3=O)cc21`: the compound was called inactive.
Turning to `CNC(=O)Oc1cccc(N=CN(C)C)c1`, the compound was called inactive.
Consider `ClC1C(Cl)C(Cl)C(Cl)C(Cl)C1Cl` (stereo not given), for which the result was inactive.
On the same count and under the same terms, for `O=C(O)C(F)(F)C(F)(F)C(F)(F)C(F)(F)C(F)(F)C(F)(F)C(F)(F)F` the value was “inactive”; for `COc1cc(OC)nc(NC(=O)NS(=O)(=O)c2cc(NC=O)ccc2C(=O)N(C)C)n1`, “inactive”.
Regarding `CC(C)OC(=O)Nc1cccc(Cl)c1`, the outcome was inactive.
For `O=[N+]([O-])c1c(Cl)c(Cl)c(Cl)c(Cl)c1Cl`, the compound was called inactive.
Take `CC1(c2ccc(Oc3ccccc3)cc2)OC(=O)N(Nc2ccccc2)C1=O` (stereo not given): the call was inactive.
In the case of `O=C(Nc1ccccc1)Nc1cnns1`, the result was inactive.
Turning to `CNC(=O)/C=C(\C)OP(=O)(OC)OC`, the compound was classed as inactive.
Regarding `O=[N+]([O-])/N=C1\NCCN1Cc1ccc(Cl)nc1`, the compound was called inactive.
With `CCOC1Oc2ccc(OS(C)(=O)=O)cc2C1(C)C` (stereo not given), the outcome was inactive.
As for `CCN(CC)C(=O)SCc1ccc(Cl)cc1`, the outcome was inactive.
With `CC(C)(C)C(O)C(Oc1ccc(Cl)cc1)n1cncn1` (stereo not given), the result was inactive.
For the compound `C[C@H]1[C@H](c2ccc(Cl)cc2)SC(=O)N1C(=O)NC1CCCCC1`, the AC50 was 34.4 µM (active).
As for `N#Cc1c(Cl)c(Cl)c(Cl)c(C#N)c1Cl`, the compound was classed as inactive.
For `OCCOc1ccccc1`, the outcome was inactive.
For the compound `CC(C)(C)C(O)/C(=C\c1ccc(Cl)cc1Cl)n1cncn1` (stereo not given), the outcome was inactive.
Regarding `[2H]C1([2H])[n+]2ccccc2-c2cccc[n+]2C1([2H])[2H]`, the compound was called inactive.
As for `Oc1ccc(Cl)cc1Cc1ccccc1`, the result was inactive.
On to `Cc1[nH]c(=O)n(C(C)(C)C)c(=O)c1Cl`, for which the outcome was inactive.
As to `CCC(C)Nc1c([N+](=O)[O-])cc(C(C)(C)C)cc1[N+](=O)[O-]` (stereo not given), the AC50 is 4.11 µM (active).
Consider `COC(=O)c1ccccc1CS(=O)(=O)NC(=O)Nc1nc(OC)cc(OC)n1`, for which the compound was classed as inactive.
Regarding `CCOCN(C(=O)CCl)c1c(C)cccc1CC`, the AC50 was 20 µM (active).
Consider `O=C1c2ccccc2C(=O)N1SC(Cl)(Cl)Cl`, for which the call was inactive.
Same read-out and setting: next, `CCC(C)(NC(=O)c1cc(Cl)c(C)c(Cl)c1)C(=O)CCl` (stereo not given): “inactive”; `CCC(C)(C)C(=O)OC1=C(c2ccc(Cl)cc2Cl)C(=O)OC12CCCCC2`: “inactive”.
For the compound `CC[C@H](C)[C@H]1O[C@]2(C=C[C@@H]1C)C[C@@H]1C[C@@H](C/C=C(\C)[C@@H](O[C@H]3C[C@H](OC)[C@@H](O[C@H]4C[C@H](OC)[C@@H](O)[C@H](C)O4)[C@H](C)O3)[C@@H](C)/C=C/C=C3\CO[C@@H]4[C@H](O)C(C)=C[C@@H](C(=O)O1)[C@]34O)O2` (tested in a mixture with another compound), the compound was classed as inactive.
For the compound `CC(C)N(C(=O)COc1nnc(C(F)(F)F)s1)c1ccc(F)cc1`, the result was inactive.
Still for that read-out and setting: next, `CC1(C)C(C=C(Cl)Cl)C1C(=O)OC(C#N)c1ccc(F)c(Oc2ccccc2)c1` (stereo not given): “inactive”; `COP(=O)(OC)OC=C(Cl)Cl`: “inactive”.
On the same count and under the same terms, next, `CCCN(CCOc1c(Cl)cc(Cl)cc1Cl)C(=O)n1ccnc1`: “inactive”; `COC(=O)c1ccccc1S(=O)(=O)NC(=O)Nc1nc(C)nc(OC)n1`: “inactive”; `Clc1ccccc1-c1nnc(-c2ccccc2Cl)nn1`: “inactive”.
`CCOc1nc(NC)nc(NC(=O)NS(=O)(=O)c2ccccc2C(=O)OC)n1`: the outcome was inactive.
Regarding `CN1CSC(=S)N(C)C1`, the outcome was inactive.
Take `N#CN`: the outcome was inactive.
In the case of `Oc1cc(Cl)ccc1Oc1ccc(Cl)cc1Cl`, the outcome was inactive.
With `CCCN(CCC)c1c([N+](=O)[O-])cc(C(F)(F)F)cc1[N+](=O)[O-]`, the call was inactive.
In the case of `COC(=O)c1ccccc1S(=O)(=O)NC(=O)N(C)c1nc(C)nc(OC)n1`, the compound was classed as inactive.

For the origin of these results see PubChem BioAssay (EPA / NIEHS).
